# Data published in PubChem BioAssay AID898 (University of Pittsburgh Molecular Library Screening Center, 2007).
# Hit rate of the full screen: of about 140,000 compounds, about 220 (0.16%) were called active. Many of the other results were omitted from the sample, so actives are more common in it than they were. Values without a mark were called inactive. Cut-off read from the data, not from the text of the source: active = inhibition above about 50%; inactive = the rest.
# System: YopH tyrosine phosphatase [Yersinia enterocolitica]
# Assay: YopH tyrosine phosphatase inhibitors, primary screen, biochemical, fluorescence Ex485/Em525 (AID 898)
# Details: stronger effect = higher value, concentration not given here
row,Structure (SMILES),inhibition
1,Cc1cc(N2CCOCC2)nc(-c2ccc(Br)cc2)n1,5.67%
2,Cc1ccccc1Cn1nc(C)c(NC(=O)C(F)(F)F)c1C,-28.6%
3,COc1ccc(OC)c(C(=O)CSc2nnc(-c3cccs3)o2)c1,-17.3%
4,Cc1ccc(C(C[N+](=O)[O-])c2c(C)cc3ccccn23)cc1 (stereo not drawn),-23.1%
5,Cc1scc(C(=O)NNC(=S)NCC(C)C)c1C,-19.1%
6,COC(=O)Cc1ccc(NC(=S)NCc2ccccc2)cc1,-21.4%
7,O=[N+]([O-])c1ccc(N2CCNCC2)cc1NCc1cccnc1,-24.3%
8,COc1ccc2oc(-c3cccc(NC(=O)CSc4ccc(Cl)cc4)c3)nc2c1,-28.2%
9,Cc1ccc(C)c(NC(=O)C(OC(=O)c2ccc(C)s2)c2ccccc2)c1 (stereo not drawn),-11.6%
10,CCOC(=O)c1csc(NC(=O)Nc2cccc(OC)c2)n1,-29.1%
11,CCc1cccc(CC)c1NC(=O)COc1ccccc1C(=O)c1cc(C#N)c(=O)n(C2CCCCC2)c1,-24.5%
12,CC(C)(C)C(=O)N1CCC[C@@]1(CO)C(=O)O,-12.8%
13,Cc1ccc(/C=C/C(=O)Nc2cc(S(=O)(=O)N3CCCCCC3)ccc2OCC(F)(F)F)o1,7.49%
14,COC(=O)c1ccccc1NS(=O)(=O)c1ccc2[nH]c(=O)[nH]c2c1,-13.2%
15,O=C(NC1CCCCCC1)c1cccnc1Sc1ccc(Cl)cc1,-17.2%
16,Cc1ccc(C(=O)Oc2coc(CSc3nnc(NC(=O)c4cccs4)s3)cc2=O)cc1C,0.04%
17,COc1ccc(CNC(=O)CCCn2nc(C)c([N+](=O)[O-])c2C)cc1,-22.1%
18,CCCCC(CC(C)O)c1n[nH]c(=S)n1-c1ccccc1 (stereo not drawn),-33.5%
19,CC(=O)Nc1ccc(C(=O)OCC(=O)Nc2ccc([N+](=O)[O-])cc2C(F)(F)F)cc1,-15.8%
20,CN(C)c1ccc(/C=N/N(Cc2ccccc2)c2ccccc2)cc1,-23.4%
21,Cc1cc(C(=O)CSc2nc(N)cc(=O)[nH]2)c(C)n1-c1cccc(F)c1,-16.4%
22,CCCCN=C1C([N+](=O)[O-])=CC=C2C1=NC1(CCCCC1)N2O,-23.5%

row,Structure (SMILES),inhibition
1,CC(=O)c1ccc(N2CCN(C(=O)c3ccc4nc[nH]c4c3)CC2)cc1,-23.5%
2,CCCc1nc(SCC(=O)Nc2ccc(S(=O)(=O)N(C)C)cc2)c2ccccc2n1,-25.4%
3,S=C(NCCc1ccccc1)NCC1CCCO1 (stereo not drawn),-37.5%
4,N#C/C(=C(/O)Cc1cccc2ccccc12)c1nc2ccccc2s1,-11%
5,CCCCNC(=O)C1CCC(CNS(=O)(=O)c2ccc(NC(C)=O)cc2)CC1 (stereo not drawn),-25.8%
6,CC(=O)c1c(C)[nH]c(C(=O)OCC(=O)Nc2sc3c(c2C#N)CCCC3)c1C,-24.9%
7,CCCN1C(=O)C(Cc2nc3ccccc3c(=O)n2-c2ccccc2)c2cc(C)ccc21 (stereo not drawn),-10.9%
8,CC1CCN(C2=NC(=O)/C(=C/c3cn[nH]c3-c3ccccc3)S2)CC1,-21.6%
9,Cc1ccc(-c2csc(NNC(=O)c3ccccc3)n2)cc1,-36.8%
10,CCOc1ncccc1C(=O)N(CC)CC(=O)Nc1ccc(NC(C)=O)cc1,-14.7%
11,CCS(=O)(=O)Nc1cccc(-c2cc(-c3ccccc3)c3cc(C)ccc3n2)c1,-8.31%
12,COc1cc(/C=N/NC(=O)CCc2n[nH]c(=O)[nH]c2=O)ccc1O,-11.1%
13,CN1CCN(c2ccc(NC(=O)c3ccc4c(c3)[nH]c(=O)n4Cc3ccc(F)cc3)cc2)CC1,-24.8%
14,C/C(=N\NC(=O)CSc1nc2ccccc2c(=O)n1-c1ccccc1C)c1cccs1,-17%
15,CCN1CCC2(CC1)N=C(c1ccc(F)cc1)C(=S)N2C(=O)c1ccc(C)cc1,77.9% (active)
16,O=C1NC(c2ccc(-c3ccccc3[N+](=O)[O-])o2)C(C(=O)c2ccc(Cl)cc2)C(O)(C(F)(F)F)N1 (stereo not drawn),-11.1%
17,CCOC(=O)c1c(C)[nH]c(=S)c(C#N)c1-c1ccccc1,-37.4%
18,CC(C)OCCCNC(=O)c1cc(Sc2ccc(F)cc2)nc2ccccc12,-10.5%
19,COc1cc(OC)cc(C(=O)N[C@H](C(=O)OCC(=O)NC(C)c2ccccc2)C(C)C)c1 (stereo partly drawn),-27.4%
20,CCCCCC(=O)Nc1ccc(S(=O)(=O)Nc2ccc(Cl)nn2)cc1,-13.3%
21,CCN(CC(=O)NC1CCS(=O)(=O)C1)S(=O)(=O)c1ccccc1 (stereo not drawn),-27.4%
22,CC(C)Nc1nnc(SCC(=O)c2c[nH]c3ccccc23)s1,-37.7%

row,Structure (SMILES),inhibition
1,CCCN1CNC(=S)N(CCc2ccccc2)C1,-20.8%
2,COc1ccc(-c2nnc(SCC(=O)c3cccs3)o2)c(OC)c1,90.3% (active)
3,O=c1[nH]c(CN2CCN(S(=O)(=O)c3ccc4c(c3)OCCO4)CC2)nc2sc3c(c12)CCCC3,-8.83%
4,CCOC(=O)C1=C(c2ccc(OC)cc2)C(=O)c2ccccc2C1=O,16.7%
5,CCc1ccc(C(=O)OCC(=O)Nc2cccc(S(=O)(=O)NC3=NCCCCC3)c2)cc1,-20.5%
6,COc1cc(C(=S)NC2CCCCC2)ccc1O,-30.2%
7,Cc1ccc(NC(=O)CCC(=O)N/N=C/c2ccco2)c(C)c1,-19.1%
8,CCOc1cccc2c1OC1(CCCCC1)N1N=C(c3cccnc3)CC21 (stereo not drawn),-19.2%
9,CCCCNC(=O)CCn1c(=O)c2ccccc2n(Cc2cc(C)ccc2C)c1=O,-41.6%
10,COc1ccc(OCCNS(=O)(=O)Cc2ccccc2)cc1,-30.4%
11,O=C(COC(=O)c1cc2c(s1)CCCC2)NCc1ccccc1Cl,-45.2%
12,COc1ccc(N2C(=O)C(CC(=O)Nc3ccc(F)cc3)N(CCc3cccs3)C2=O)cc1 (stereo not drawn),-4.8%
13,CCc1ccc(NC(=O)C(C)OC(=O)/C=C/c2cccc([N+](=O)[O-])c2)cc1 (stereo not drawn),-14.1%
14,O=C(COC(=O)/C=C/c1ccc(S(=O)(=O)N2CCCCCC2)cc1)NCc1ccccc1Cl,-43.5%
15,Cc1ccc(S(=O)(=O)N(CC(=O)Nc2cccc([N+](=O)[O-])c2)Cc2ccc(Cl)cc2)cc1,-31.4%
16,CCOC(=O)/C=C/C(=O)OCC(=O)NC(c1ccccc1)c1ccccc1,-29%
17,CC1(c2ccccc2)CC(C)(C)N(C(=O)c2cc([N+](=O)[O-])cc([N+](=O)[O-])c2)c2ccccc21 (stereo not drawn),-29.6%
18,C=CCNC(=O)/C=C/c1ccc(C(C)C)cc1,-23.5%
19,Cc1cccc(CSc2ccc(-c3cccs3)nn2)c1,-8.04%
20,Cc1cccc(OCCNC(=S)NC(=O)c2cccnc2)c1,-28.5%
21,CC(C)C(=O)Nc1ccc(C(=O)NNC(=O)c2cccs2)cc1,-18.7%
22,COc1ccc(-n2c(C)cc(C(=O)CSc3nnc(-c4cccs4)o3)c2C)cc1,-23.9%

row,Structure (SMILES),inhibition
1,Cc1ccc(C(=O)N(CN2CCCC2=O)c2ccc(F)cc2)cc1,-41.7%
2,CCCCN(C)c1ccc([N+](=O)[O-])cc1,-11%
3,CCCCc1cc2c(s1)CCCC/C2=N/O,-2.52%
4,Cc1ccc(O)c(-c2cc(C(=O)Nc3c(C)n(C)n(-c4ccccc4)c3=O)[nH]n2)c1,-27%
5,O=C(NCCC1=CCCCC1)c1ccc(Cl)c([N+](=O)[O-])c1,-21.9%
6,CC(C)(C)C(=O)NC(NC(=S)Nc1ccc(S(N)(=O)=O)cc1)C(Cl)(Cl)Cl (stereo not drawn),-18.5%
7,CCOC(=O)CN1C(=O)N[C@@H](c2ccc(Br)cc2)C(C(C)=O)=C1C,-19.8%
8,O=C(Nc1ccccc1Cc1ccccc1)c1ccc2c(c1)SC1=NS(=O)(=O)CCN12,-31.8%
9,COC1=CCC2([N+](=O)[O-])CN(CC(=O)O)CC1([N+](=O)[O-])C2 (stereo not drawn),-24.9%
10,COCCCN(C(=S)Nc1c(C)cc(C)cc1C)C(C)c1ccncc1 (stereo not drawn),-22.6%
11,O=C(CN1C(=O)/C(=C\c2ccc(C(F)(F)F)cc2)Sc2ccccc21)NCc1ccco1,-14.7%
12,Cc1ccc(OCc2nnc(SC3CCc4ccccc4C3=O)n2C)cc1 (stereo not drawn),-10.2%
13,Cc1ccc(N(C(=O)c2ccc(CN3CCOCC3)o2)C(C(=O)NCCC(C)C)c2cccs2)c(C)c1 (stereo not drawn),-6.18%
14,Cc1cc([N+](=O)[O-])ccc1NC(=O)C1CCCO1 (stereo not drawn),-25.6%
15,COC(=O)c1nc2ccccc2s1,-16.5%
16,CC/C(=N\NC(=O)c1ccccc1Cl)c1ccc(Br)s1,-30%
17,O=C(CSc1nc2ccccc2[nH]1)Nc1nc(-c2ccccc2)c(-c2ccccc2)o1,-23.6%
18,CCOc1ccccc1N1CCN(C(=S)Nc2ccc(S(N)(=O)=O)cc2)CC1,-2.91%
19,COc1ccc(NC(=O)c2sc(N3CCOCC3)nc2-c2ccccc2)c(OC)c1,-1.88%
20,CN1CCN(c2ccc(S(=O)(=O)N3CCCCC3)cc2NC(=O)Cc2ccccc2F)CC1,-23.6%
21,O=c1cc(-c2ccccc2)[nH]c2cc(F)ccc12,-25.5%
22,C=CCNC(=S)NNC(=O)COc1c(Cl)cc(Cl)cc1Cl,-25.1%
